In the library only some 5.9% were active in any assay of this set; here they are far more common.
rCAG binder: binders of r(CAG) RNA repeats, primary screen, biochemical, fluorescence. r(CAG) RNA repeat, TO-PRO-1 dye displacement fluorescence. inhibition, % at 3 µM. actives 1.3% (n = 370,000). AID 651821, 2012;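 active = inhibition above the plate cutoff, the mean of all test compounds on that plate plus 3 SD, cut at about 35% in these data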;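 note: 0% = DMSO alone and 100% = 100 µM mitoxantrone as full dye displacement; higher means more dye released from RNA so lower well fluorescence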
LANA-H2A inh: blockers of LANA interaction with H2A/H2B – biochemical, FP readout, HTS, primary screen. Protein LANA1 (Human herpesvirus 8 type P (isolate GK18)), Q9QR71. cell-free LANA-H2A/H2B peptide, fluorescence polarization. inhibition, % (no concentration beside the values). actives 0.6% (n = 320,000). AID 2629, 2010; in the data active = inhibition mostly above about 10%, no sharp cut-off; inactive = mostly below about 6.7%
Rtt109 HAT inh: inhibitors of C. albicans Rtt109/Vps75 HAT, primary screen, biochemical, ThioGlo CoA-SH fluorescence, plate reader | Histone acetyltransferase RTT109 (Candida albicans (strain SC5314 / ATCC MYA-2876)), … | purified Rtt109/Vps75, 4 h | inhibition, % at 34.9 µM | actives 0.16% (n = 330,000);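 active = inhibition of at least 50% in every replicate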
ALR inh: inhibitors of human ALR sulfhydryl oxidase, primary screen, biochemical, H2O2 detection, HRP-luminol luminescence, single point. FAD-linked sulfhydryl oxidase ALR (Homo sapiens), P55789. purified ALR, DTT oxidation. inhibition, % (no concentration beside the values). actives 3.8% (n = 290,000). AID 485317, 2010;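 active = mean replicate inhibition above about 79%, with every replicate also reaching it, limit read from the data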
ABHD5-PLIN5 inh: ABHD5-PLIN5 interaction inhibitors, primary screen, cell lysate, split luciferase complementation, luminescence. inhibition, % at 4 µM. AID 602281, 2012. Split G. princeps luciferase complementation, 4 h. actives 0.78% (n = 360,000);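 active = inhibition above the mean inhibition across every tested compound plus 3 SD, cut at about 22% in these data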;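 note: 0% = DMSO only wells and the 100% control is not disclosed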
PRMT1 inh: PRMT1 methyltransferase inhibitors, primary screen, biochemical, fluorescence polarization; Protein arginine N-methyltransferase 1 (Homo sapiens), Q99873; recombinant PRMT1, activity-based probe fluorescence polarization; inhibition, % at 2.79 µM; actives 1.3% (n = 370,000);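 active = inhibition above about 21% made by adding two undisclosed values, limit read from the data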
ABHD5 PLIN5 conf: ABHD5-PLIN5 interaction inhibitors, confirmation, biochemical, luminescence. actives 67% (n = 2,200). AID 651612, 2012. inhibition, % at 4 µM. shares compounds with ABHD5-PLIN5 inh; in the data active = inhibition above about 23%;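 note: 0% = DMSO vehicle wells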
HNF4 counter: HNF4 dimerization inhibitors, counter-screen for ABHD5-PLIN5 interaction inhibitor project, biochemical, split-luciferase complementation, luminescence; actives 77% (n = 2,200); inhibition, % at 4 µM; shares compounds with ABHD5-PLIN5 inh; AID 651674, 2012;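 active = mean inhibition across replicate wells exceeding the computed hit threshold, cut at about 13% in these data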;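 note: light from luciferase halves that rejoin when HNF4 fusion proteins dimerize; 0% = DMSO only wells and the 100% control is not given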
Target sequence (P41235 whole entry, looked up, the tested form may be a part): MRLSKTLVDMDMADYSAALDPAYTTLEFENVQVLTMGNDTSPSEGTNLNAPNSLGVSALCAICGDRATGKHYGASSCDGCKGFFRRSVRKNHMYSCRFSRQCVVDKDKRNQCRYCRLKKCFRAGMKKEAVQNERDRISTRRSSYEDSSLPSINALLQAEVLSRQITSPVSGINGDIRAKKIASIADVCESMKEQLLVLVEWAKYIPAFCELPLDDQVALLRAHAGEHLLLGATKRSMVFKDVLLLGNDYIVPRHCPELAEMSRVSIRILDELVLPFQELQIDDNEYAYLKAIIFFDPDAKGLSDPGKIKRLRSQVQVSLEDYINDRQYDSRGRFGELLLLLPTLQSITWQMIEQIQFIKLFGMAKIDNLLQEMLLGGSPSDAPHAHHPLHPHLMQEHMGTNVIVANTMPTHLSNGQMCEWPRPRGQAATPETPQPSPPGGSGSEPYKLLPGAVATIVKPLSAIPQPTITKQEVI
* = called active by the depositor; ? = inconclusive; · = not tested or not shown; + = active, no number.

SMILES	rCAG binder	LANA-H2A inh	Rtt109 HAT inh	ALR inh	ABHD5-PLIN5 inh	PRMT1 inh	others
Cc1cccc(C)c1NC(=O)C(C1CC1)n1c(=O)c(-c2ccco2)nc2ccccc21 (stereo not drawn)	28	·	·	·	61*	15	ABHD5 PLIN5 conf=43*;HNF4 counter=25*
CCOC(=O)N1CCN(C(=O)C[C@H]2C(=O)N(Cc3ccc(OC)cc3)C3=CCCC[C@@]32C(=O)OCC)CC1	-2	·	·	·	·	-5
Cc1cccc(C)c1NC(=O)C(c1ccncc1)n1c(=O)c(-c2ccco2)nc2ccccc21 (stereo not drawn)	15	·	·	·	56*	13	ABHD5 PLIN5 conf=23*;HNF4 counter=12
CC(/C=C/c1cccc([N+](=O)[O-])c1)=N/NC(=O)c1cccnc1	1	-2	0	·	29*	1	ABHD5 PLIN5 conf=20;HNF4 counter=16*
Cc1cccc(NC(=O)CSc2cccc3cccnc23)c1	0	5	9	-11	3	-2
COc1ccc(-c2nnc(Nc3nc4c(OC)cccc4s3)o2)cc1	27	2	12	4	4	-5
CCC(=O)Nc1cccc(C(=O)/C=C/c2ccc(F)cc2)c1	-1	2	·	29	46*	3	ABHD5 PLIN5 conf=92*;HNF4 counter=85*
CC(O)CC(=O)OC[C@]12CC[C@H]3[C@@](C)(CC[C@H]4C(C)(C)CCC[C@]34C)[C@@H]1CC(C1=CC(=O)OC1O)O2 (stereo partly drawn)	13	·	·	·	80*	12	ABHD5 PLIN5 conf=97*;HNF4 counter=71*
CCOC(=O)c1ccc2c(c1)[nH]c(=S)n2CC	-2	9	-2	83*	2	-2
COc1cccc(NC(=O)n2ccc3ccc(-c4ccc5cc[nH]c5c4)cc32)c1	22	·	·	·	·	1
CCSc1nnc(-c2ccccc2NC(=O)CC)c(=O)[nH]1	-3	-1	-2	4	3	1
Cc1ccc2c(c1)/C(=C/c1ccc(F)cc1)C(=O)N2	6	-3	0	3	34*	4	ABHD5 PLIN5 conf=45*;HNF4 counter=36*
COC(C[C@@H]1O[C@H]1C(=O)COCc1ccccc1)OC	-4	1	6	·	31*	-1	ABHD5 PLIN5 conf=6;HNF4 counter=1
O=[N+]([O-])/C=C/c1cn(Cc2ccccc2)c2ccccc12	8	-2	-44	·	31*	0	ABHD5 PLIN5 conf=101*;HNF4 counter=99*
C#CCOCCOCCOCCNc1nc(N2CCOCC2)nc(N2CCN(C(=O)CCCCCCCCCCNC(=O)[C@H]([C@@H](C)CC)n3cc(CCCCN=C(N)N)nn3)CC2)n1	7	-6	?	-2	34*	4	ABHD5 PLIN5 conf=3;HNF4 counter=0
Cc1ccccc1Cn1cc(COC(=O)NCCc2ccccc2)nn1	0	·	·	·	·	-2
CN(C)CC(c1ccc(O)cc1)C1(O)CCCCC1 (stereo not drawn)	2	·	·	·	·	2
O=C1/C(=C\c2ccncc2)CCc2ccccc21	-5	5	2	·	32*	2	ABHD5 PLIN5 conf=63*;HNF4 counter=60*
COc1ccccc1CNCC(O)Cn1c2ccccc2c2ccccc21 (stereo not drawn)	12	-7	·	-19	35*	5	ABHD5 PLIN5 conf=9;HNF4 counter=-2
CN(C)S(=O)(=O)c1cc(NC(=O)CN2CCN(c3ccccc3)CC2)ccc1Cl	3	-10	-4	21	3	-1
CC1(Br)C(Sc2ccccc2[N+](=O)[O-])=Nc2ccccc21 (stereo not drawn)	8	·	·	·	-12	4
O=[N+]([O-])c1ccc(-c2csc(N/N=C/c3cccnc3)n2)cc1	12	2	3	-15	-5	2
Cc1ccc(C(C[N+](=O)[O-])c2c(N)n(C)c(=O)n(C)c2=O)cc1 (stereo not drawn)	1	-3	·	17	32*	1	ABHD5 PLIN5 conf=36*;HNF4 counter=44*
CCc1nc2ccc(C(=O)Nc3cccc(OC)c3)cn2c1N(C)Cc1ccc(OC)cc1	2	·	·	·	1	-7
O=C1/C(=C/c2ccncc2)CCc2ccccc21	0	-4	5	-15	34*	-4	ABHD5 PLIN5 conf=62*;HNF4 counter=59*
SMILES	rCAG binder	LANA-H2A inh	Rtt109 HAT inh	ALR inh	ABHD5-PLIN5 inh	PRMT1 inh	others
COCCNC(=S)N/N=C(\C)c1ccc(-n2ccnc2)cc1	2	-5	-1	6	-1	3
COC(=O)c1ccc2c(c1)C(C)(C)C(/C=C/c1ccc(OC)c(OC)c1OC)=[N+]2C	1	-7	4	39	47*	2	ABHD5 PLIN5 conf=101*;HNF4 counter=101*
CN(C)/C=N/c1sc2c(c1C#N)CCCC2	-4	0	1	100*	-19	1
CC(C)(C)OC(=O)NCCc1nnc(SCc2c(Cl)cccc2Cl)o1	-6	1	-1	-8	-9	3
CN(C)CCCN(C(=O)c1ccc(S(=O)(=O)N(C)Cc2ccccc2)cc1)c1nc2cc3c(cc2s1)OCO3	6	-1	?	2	24*	-1	ABHD5 PLIN5 conf=17;HNF4 counter=3
CC1=NNC(=O)C1CC(=O)N/N=C/c1ccc(C)o1 (stereo not drawn)	-1	2	·	18	-2	-1
Cc1noc(/C=C/c2ccccn2)c1[N+](=O)[O-]	-1	-2	2	-4	42*	12	ABHD5 PLIN5 conf=77*;HNF4 counter=70*
CCOC(=O)c1ccc(NC(=O)c2nc(S(=O)(=O)Cc3ccccc3)ncc2Cl)cc1	2	-3	12	-3	49*	6	ABHD5 PLIN5 conf=92*;HNF4 counter=92*
c1ccc(Cc2cnc(N3CCN(Cc4csc5ccccc45)CC3)nc2)cc1	2	·	·	·	·	-8
COc1cccc(F)c1C(C[N+](=O)[O-])c1c(N)n(C)c(=O)n(C)c1=O (stereo not drawn)	-1	-2	13	4	31*	11	ABHD5 PLIN5 conf=30*;HNF4 counter=68*
CN1OC[C@@H]2CN(C(=O)C(C)(C)C)[C@H](c3cccc(Oc4ccccc4)c3)C[C@@H]21	-1	·	·	·	5	0
Cc1ccc2c(c1)C(=O)C(=O)N2Cc1ccc(C(F)(F)F)cc1	3	2	2	-8	42*	1	ABHD5 PLIN5 conf=36*;HNF4 counter=40*
CC1=NN(c2ccccc2)C(=O)/C1=C/C=C/c1ccccc1	5	1	-7	1	25*	-2	ABHD5 PLIN5 conf=98*;HNF4 counter=90*
O=C(NC1CCCCC1)C(c1ccnc2ccccc12)n1c(=O)c(-c2ccco2)nc2ccccc21 (stereo not drawn)	33	·	·	·	55*	10	ABHD5 PLIN5 conf=50*;HNF4 counter=8
COc1cccc(/C=N/NC(=S)Nc2cccc(C(=O)O)c2)c1O	5	-2	14	69	5	0
CCN1Cc2nnn(CC3CCCCC3)c2-c2ccccc2S1(=O)=O	-2	·	·	·	·	0
